# ChEMBL document CHEMBL3988442, “University of Dundee, Small-Polar-MMV Screening Library” (2021)
# Among all 69,000 compounds or so, about 950 (1.4%) showed an effect of 50% or more. Many of the other results were omitted from the sample, so strong results are more common in it than they were.
# Tested on: Mycobacterium tuberculosis
# Test: Cornell M. t heat shock assay; also: in the data most compounds retested in dose-response had high values
# Assay type: functional, organism-based
# Set-up: dose or concentration left out as unconfirmed
row,Structure (SMILES),Percent Effect [%]
1,Cc1cnn(CCNCc2csc(COc3ccccc3)n2)c1,103.7
2,O=C(O)C(F)(F)F.O=C(c1ccc(F)cc1)N1CCC2(CCCN2CC2CC2)CC1,-17.36
3,CC1c2ncc(CNC(=O)C3CC3)n2CCN1Cc1cccnc1.O=C(O)C(F)(F)F.O=C(O)C(F)(F)F (stereo not given),-10.62
4,COc1ccc(CN(C(=O)C2CCCO2)c2ccncc2)cc1 (stereo not given),-11.42
5,Cc1[nH]nc2ncc(C(=O)N3CCN(CC(C)O)CC3)cc12.Cl (stereo not given),-10.49
6,COc1ccc(CNC(Cc2ccsc2)c2ncccc2C)cc1OC (stereo not given),96.19
7,O=S(=O)(Cc1nc(C2CC2)no1)c1ccccc1F,12.43
8,O=C(N[C@H]1CN(Cc2ccsc2)[C@@H]2CCCO[C@H]12)C1CC1.O=C(O)C(F)(F)F,2.811
9,CSCC[C@@H](CO)Nc1nc(-c2ccccn2)nc2c1c(C)nn2C,63.32
10,CCCc1cc(=O)[nH]c(-c2cccc(CN3CCN4CCCC4C3)c2)n1 (stereo not given),0.7345
11,CC(NC(=O)NCCCN1CCCCCC1)c1nncn1C (stereo not given),12.17
12,NC[C@H]1CC[C@H](C(NC(=O)c2ccccn2)c2ccccn2)CC1 (stereo not given in full),11.19
13,COc1ccc(CNC(Cc2ccsc2)c2ccc(C)cn2)cc1OC.Cl (stereo not given),97.07
14,CS(=O)(=O)CCC(=O)Nc1nccn1Cc1ccccc1Cl,51.39
15,Cc1cc(N(C)Cc2noc(C)n2)n2nc(C)c(C)c2n1,0.3178
16,Cc1cc(C[C@@H]2COC[C@H]2NCc2ccc(C(C)C)cc2)on1.O=C(O)CC(O)(CC(=O)O)C(=O)O,9.353
17,CNC(=O)[C@H]1C[C@@H]2CCN(c3nnc(C)s3)C[C@@H]2O1.O=C(O)C(F)(F)F,0.7881
18,COc1ccc(C(CNS(=O)(=O)c2cn(C)nc2C)N2CCCC2)cc1.Cl (stereo not given),-8.275
19,CCn1nc(C)c2nc(C)nc(NCCc3ccccc3)c21,83.2
20,O=C(O)C(F)(F)F.O=C(O)C(F)(F)F.c1ccc(OC[C@]23COC[C@H]2CN(C2CCOCC2)C3)nc1,-7.98
21,Cc1cnc(Nc2cccc(C3CCCN3C(=O)CO)n2)s1 (stereo not given),-6.272
22,O=C(N1CCCC1)N1CCO[C@H]2[C@@H](Oc3ccccn3)CC[C@@H]21.O=C(O)C(F)(F)F,0.1764
23,O=C(NCC1CC2(CO1)CN(Cc1cccs1)C2)C1CCC1.O=C(O)C(F)(F)F (stereo not given),-27.85
24,CN(CCc1cccs1)C1CCCN(Cc2noc(C3CC3)n2)C1 (stereo not given),32.3
25,CN1CCCCC1c1ncc2c(n1)CCN(Cc1ccc(F)cc1)C2 (stereo not given),35.62

row,Structure (SMILES),Percent Effect [%]
1,CCc1cc(N2CCC(n3cc(C(=O)NCC(C)C)nn3)CC2)ncn1,7.459
2,CCn1ccc2ccnc(CC3CN(C(=O)Cn4ccnc4C)C3)c21.O=CO,-10.71
3,CCOCCCNc1ncc(-c2cccc(F)c2)c(-c2nccn2C)n1,8.299
4,NC(=O)c1ccc(CN2C(=O)C3(CCNCC3)Nc3ccccc32)cc1,0.2477
5,Cc1cccnc1CN1CC[C@H](Oc2cccc(F)c2)[C@@](C)(O)C1,104.4
6,Cc1csc2ncc(-c3ccnc(N4CCCC[C@@H]4CO)n3)c(=O)n12,73.7
7,O=C(Cc1ccccc1)N1CC[C@H]2[C@@H]1CCC(=O)N2Cc1ccncc1.O=C(O)C(F)(F)F,-22.84
8,Cc1cc(C)c(CNC(=O)NCCNc2cnccn2)c(=O)[nH]1,-7.276
9,CN(C)C(=O)C1OC2(CCNCC2)c2ccccc21.O=C(O)C(F)(F)F (stereo not given),-39.36
10,Cc1cccc(CN2CCC3(CC2)CN(c2cccnc2)C(=O)CO3)n1.O=C(O)C(F)(F)F.O=C(O)C(F)(F)F,-14.12
11,CNC(=O)c1cn2cc(-c3ccccc3Cl)n(CC3CC3)c(=O)c2n1,12.71
12,O=C(NCCOc1ccccc1)Nc1cc(C(F)(F)F)c[nH]c1=O,24.31
13,Cc1cc(C(F)(F)F)nc(CCNC(C)Cn2cncn2)n1 (stereo not given),16.73
14,CCCc1nnc(C(=O)N(C)Cc2ccc(OC)cc2)o1,-0.8003
15,NCCc1nc(N(Cc2cncs2)C2CC2)c2ccccc2n1,-30.71
16,COc1ccc(CN(C)[C@@H]2COC[C@H]2c2ccc(F)cc2)cc1.O=C(O)CC(O)(CC(=O)O)C(=O)O,-8.721
17,CCc1ccc(-c2cc(C(F)(F)F)nc(N3CCC(N)CC3)n2)cc1,103
18,Cc1cnc(NC(=O)c2cccc(CN(C)Cc3ccno3)c2)s1,6.699
19,CC(C)(C)c1cc(CN2C[C@H]3CC[C@@H]2CN(Cc2ccccn2)C3)n[nH]1,99.23
20,COc1cccc(CNC(Cc2cccs2)c2nc(C)c(C)s2)c1OC.Cl (stereo not given),-9.078
21,Cc1nc(CN2CCCC(N(C)c3ccc(C#N)cn3)C2)no1 (stereo not given),-30.96
22,CN1CCCC(c2cncc(C(=O)NCc3ccccc3Cl)n2)C1.O=CO (stereo not given),5.616
23,COCC(=O)N1CCC(=O)N(C2CCCC2)Cc2cc(F)ccc21,44.15
24,O=C(O)C(F)(F)F.O=C(O)C(F)(F)F.O=C(O)C(F)(F)F.c1cc(CN2C[C@@H]3OCCN(CC4CCCO4)[C@@H]3C2)ccn1 (stereo not given in full),-18.75
25,Cc1cccc(-c2noc(CN3CCOCC3C)n2)c1 (stereo not given),-19.27

row,Structure (SMILES),Percent Effect [%]
1,COc1cc(C(=O)Nc2nc(C)no2)cc(Cl)c1OC,101
2,CCc1ccc(CN2CCN(c3ncc(Cl)cn3)CC2)nc1,68.7
3,Cc1cc(CN(C)CCC(O)c2ccccc2)nn1C (stereo not given),0.01185
4,Cc1ccc(-c2cc(-c3c(C)nn(CCO)c3C)c(C#N)c(N)n2)cc1,10.03
5,CC(C)CN1CCN(C)C2(CCN(Cc3ccsc3)CC2)C1=O.O=C(O)C(F)(F)F.O=C(O)C(F)(F)F,-18.88
6,Cn1c(C2CC2)nc2c1CCN(CC(=O)Nc1nncs1)C2,13.67
7,Cn1cnc2ccc(NC(=O)CCCn3cccn3)cc2c1=O,5.614
8,CCOCC1CN(Cc2ccoc2)Cc2nn(C)cc21.O=C(O)C(F)(F)F (stereo not given),-18.76
9,CCOC(=O)CNC(=O)c1cccnc1Oc1ccc(Cl)cc1,-21.74
10,COCc1ncn2c1CN(C(=O)c1cccc3cccnc13)CC2.O=C(O)C(F)(F)F,-14.48
11,c1cnnc(N2CCCC2CNCc2nc(C3CC3)no2)c1 (stereo not given),52.74
12,CCn1nc(CC(C)C)cc1C(=O)NCCCOC,92.73
13,Cc1cc(C(=O)N2CCc3nc(C4CCCCN4)ncc3C2)cs1.Cl (stereo not given),-19.38
14,CN1Cc2ccccc2N(CC(O)C(F)(F)F)CCC1=O (stereo not given),42.32
15,Cc1cccc(N2CCC3(CCCN(C(=O)c4cccnc4)C3)C2)n1.O=C(O)C(F)(F)F.O=C(O)C(F)(F)F (stereo not given),-32.42
16,COCCN1CCCC1c1nccnc1Nc1nccs1 (stereo not given),-9.826
17,CN(Cc1coc(-c2ccccc2)n1)CC1CCCN1c1cccnn1 (stereo not given),7.112
18,CC1CCCN(c2ncc(-c3ccccc3F)c(-c3nccn3C)n2)C1 (stereo not given),84.22
19,CS(=O)(=O)Cc1ccc(Cl)cc1NCc1cccc(F)c1F,57.79
20,COc1cc(C)c(-c2ccc(F)c3c2OC(CN)C3)cc1C (stereo not given),51.67
21,O=C(O)C(F)(F)F.O=C1COC2(CCN(Cc3ccco3)CC2)CN1,-45.46
22,Cc1ccc(OCCN(C)C(C)c2cccc(S(N)(=O)=O)c2)cc1 (stereo not given),-22.37
23,C=C/C=c1\c(=C/C)oc2c(NCc3ccccc3)nc(CC)nc12,75.04
24,CC(C)c1cc2c(s1)NC(c1ccccn1)NC2=O (stereo not given),100.6
25,CN(C)[C@@H]1CCN(C(=O)c2cccc(C#N)c2)[C@H]1Cc1cnn(C)c1.O=C(O)C(F)(F)F,5.533

row,Structure (SMILES),Percent Effect [%]
1,CC(C)CC(NCc1cscn1)c1ccccn1 (stereo not given),27.38
2,NC(=O)CC1CC2(CCNCC2)c2cc(F)ccc21.O=C(O)C(F)(F)F (stereo not given),15.23
3,Cc1ccc2c(c1)OCCCC2NCc1nccn1Cc1ccccc1 (stereo not given),101.1
4,CC(C)N(C)Cc1nnn2c1CN(Cc1cccnc1)CCC2.O=C(O)C(F)(F)F.O=C(O)C(F)(F)F.O=C(O)C(F)(F)F,-0.7766
5,c1csc(CCNc2nc(-c3ccncc3)nc3c2CCNCC3)c1,10.45
6,Cc1ncccc1-c1cc2cccnc2n1CCCNC(=O)C(C)(C)C.Cl,11.8
7,CN(Cc1nc2ccccc2n1C)CC1CCCN1c1cccnn1 (stereo not given),101.2
8,O=C(O)CC(O)(CC(=O)O)C(=O)O.O[C@@]1(c2ccccn2)CC[C@H]2CN(Cc3ccccn3)C[C@H]21,3.038
9,Cc1ccc(CN2CCO[C@H]3[C@H](OCc4cccnc4)CC[C@@H]32)o1.O=C(O)C(F)(F)F.O=C(O)C(F)(F)F,17.99
10,Cc1ccccc1N1CCN(c2nc(N(C)C)nc3c2CCNC3)CC1,99.74
11,CCn1cc(CNc2ccc(N(C)CCOC)cn2)cn1,57.45
12,CC(CN1CCOCC1)OC(=O)c1ccccc1I.Cl (stereo not given),-19.16
13,CNC(=O)C1CNCCN1C(=O)c1ccc(C(F)(F)F)nc1C.Cl (stereo not given),13.87
14,Cc1cccc(CN2CCC3(CC2)CN(c2cnn(C)c2)C(=O)CO3)n1.O=C(O)C(F)(F)F,-22.92
15,CSc1ccc(-c2cc(CN)nc3ccnn23)cc1.Cl,4.059
16,CCNc1ncc2c(n1)CN(c1cccc(OC)c1)C2=O,4.456
17,CC(C)CS(=O)(=O)N1C[C@H]2C[C@H](C(=O)N3CCCC3)[C@@H](C1)O2,18.86
18,CC(C)c1cc(=O)[nH]c(C(C)(C)N)n1.Cl,-1.854
19,Fc1ccc(CN2C[C@@H](OCc3ccccn3)[C@H]3COC[C@H]32)cc1.O=C(O)C(F)(F)F.O=C(O)C(F)(F)F,25.12
20,Cn1nc(CNC(=O)c2ccc(OC(F)(F)F)cc2)c2c1CCOC2,-19.12
21,Cl.Cl.Cn1cc(C(=O)NCc2cncc3c2CCN(c2ccccn2)C3)cn1,-14.06
22,Cn1cc(CN2C[C@@H]3COC[C@]3(CNC(=O)c3ccccc3)C2)cn1.O=C(O)C(F)(F)F,-17.03
23,CN(C)CCOCc1cncc2c1CCN(C1CCOCC1)C2.O=C(O)C(F)(F)F.O=C(O)C(F)(F)F.O=C(O)C(F)(F)F,38.62
24,COc1ccc(Oc2ncccc2C(F)(F)F)cc1CN1CCCC1,7.068
25,NC(=O)N1CCCC(C(=O)NCc2ccccc2OC(F)(F)F)C1 (stereo not given),35.38
